Source: the supplement of paper PMC4371806
Whole data set: some 2,300 compounds, median “plate-normalized OD600 growth (mean of duplicates)” near 0.29, cut for the lowest 2% near 0.22. Only a selection was taken, and the lowest values are over-represented in it overall.

Test system: Escherichia coli BW25113
Test: plate-normalized OD600 growth (mean of duplicates) (OD600 (normalized)); higher = more growth (less inhibition)
Settings: 10 µM
Procedure: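 E. coli BW25113 in LB (100 µl, 96-well, no shaking) was exposed to 10 µM of each compound from a ~30,000-member library and grown at 37°C for 24 h or 15°C for 48 h, in duplicate. Growth was read as OD600 and the duplicate ODs were normalized across screening plates to correct plate-to-plate variation. Hits were >3σ below the mean OD600 at 15°C and <2σ below the mean at 37°C.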

Structure (SMILES)	plate-normalized OD600 growth (temperature: 15°C, 48 h)	plate-normalized OD600 growth (temperature: 37°C, 24 h)
CC(=O)N(CC(=O)Nc1ccc(C)cc1)c1ccccc1	0.214	0.646
COc1cc(C(=S)N2CCCCC2)ccc1OC(=O)c1ccccc1	0.00796	0.606
Cc1cc(C)c2nc3s/c(=C\c4ccccc4C(F)(F)F)c(=O)n3c2c1	0.249	0.593
Cc1sc(NC(=O)c2cc3ccccc3oc2=O)nc1-c1ccc(-c2ccccc2)cc1	0.253	0.625
O=C(NCCSCc1ccco1)c1ccc(Cl)cc1	0.25	0.605
COC(=O)C1=NN(c2ccccc2Cl)C2(S1)c1ccccc1C(C)=NN2c1ccccc1 (stereo unspecified)	0.234	0.641
NC(=O)C1CCN(C(=O)c2ccco2)CC1	0.25	0.628
COc1ccc(C(=O)[C@@H]2[C@@H](c3cccs3)C(C#N)(C#N)[C@H]3C=Cc4ccccc4N23)cc1	0.251	0.63
O=S(=O)(c1cc(Br)c(Br)s1)N1CCCCC1	0.262	0.63
O=C(NC1Cc2ccccc2C1)c1cncc(Br)c1	0.281	0.658
Nc1nc(=Nc2ccccc2)n2c(n1)sc1ccccc12	0.243	0.61
O=C1/C(=C\c2ccccc2)N=C(c2ccccc2)N1CNc1nccs1	0.254	0.585
CCOC(=O)C(=CNNC(=O)c1ccccc1-n1cccc1)C(=O)OCC	0.213	0.618
O=C1/C(=C\c2ccc(Cl)cc2Cl)N=C(c2ccccc2)N1C1CC1	0.241	0.577
C/C(=C\C(=O)Nc1ccc(F)cc1)Nc1ccc(F)cc1	0.253	0.613
CCCCCCCCNC(=O)C(=O)Nc1cccc(F)c1	0.244	0.564
Clc1cccc(CN2CCN(Cc3ccco3)CC2)c1	0.237	0.636
COc1ccc(CNCC2COc3ccccc3O2)cc1OC (stereo unspecified)	0.26	0.638
CC(C)(C)NC(=O)c1cc(NC(=O)C(F)(F)F)cc(NC(=O)C(F)(F)F)c1	0.234	0.605
N#CCC(=O)N(Cc1ccccc1F)C(=O)NC1CCCCC1	0.263	0.647
COCc1cc(C)c2c(n1)sc1c2nc(C)n2c3ccccc3nc12	0.244	0.619

Structure (SMILES)	plate-normalized OD600 growth (temperature: 15°C, 48 h)	plate-normalized OD600 growth (temperature: 37°C, 24 h)
Cc1ccccc1COC(=O)c1ccc(-c2nnn(Cc3ccccc3C)n2)cc1	0.244	0.611
COc1ccc(Cc2nnc(-c3ccc(-c4cccs4)s3)o2)cc1	0.258	0.615
Nc1ccccc1C(=O)Nc1cc(C(=O)O)cc(C(=O)O)c1	0.232	0.625
CC(C(=O)O)C(=O)c1cc(Cl)c(Cl)cc1Cl (stereo unspecified)	0.215	0.63
Cc1ccc(NC(=O)c2c3c(nc4ccccc24)CCCC3)cc1	0.239	0.614
COc1cc(NC(=O)CCN2CCC(C)CC2)cc(OC)c1	0.217	0.647
O=c1nc(-c2ccccc2)nc(-c2ccccc2)[nH]1	0.26	0.617
O=c1[nH]c(-c2cn[nH]c2-c2ccc(F)cc2)nc2sc3c(c12)CCCC3	0.237	0.637
O=C(O)c1cccc(S(=O)(=O)Nc2ccc(Cl)cc2)c1	0.257	0.625
CCN(CC)c1ccc(C2C(C(=O)OC3CCCCC3)=C(C)NC3=C2C(=O)CC(c2ccc(Cl)cc2)C3)cc1 (stereo unspecified)	0.238	0.614
O=C(COc1ccccc1[N+](=O)[O-])Nc1ccccn1	0.24	0.619
COc1ccc(C(=O)N2CCN(c3c(C)cccc3C)CC2)cc1OC	0.257	0.622
O=C(NCCSC1CCCCC1)c1ccco1	0.221	0.633
CC1(O)N(CCN)C(=O)OC12CCCCC2 (stereo unspecified)	0.269	0.626
Nc1c(C(=O)c2ccc(Br)cc2)sc2nc(-c3cccs3)cc(C(F)(F)F)c12	0.142	0.578
O=C1C=C(Cl)CC(c2ccc(C(F)(F)F)cc2)C1 (stereo unspecified)	0.243	0.607
COc1cc(O)ccc1/C=N/NC(=O)c1cccc([N+](=O)[O-])c1	0.248	0.614
Cc1nc(-c2ccccn2)nc(NCCNc2cccc(C(F)(F)F)n2)c1Cl	0.257	0.626
N#CCS(=O)(=O)c1cccs1	0.217	0.626
Cc1cc(NC(=NS(=O)(=O)c2ccc(Br)cc2)c2ccccc2)cc(C)c1O	0.251	0.652
CCOc1ccc(C(C)(C)C(=O)Nc2ccc(C(=O)/C=C/c3ccco3)cc2)cc1	0.266	0.639

Structure (SMILES)	plate-normalized OD600 growth (temperature: 15°C, 48 h)	plate-normalized OD600 growth (temperature: 37°C, 24 h)
O=C(CNC(=O)C(c1ccccc1)c1ccccc1)N/N=C/c1cc(Br)ccc1O	0.237	0.617
CC(=O)Nc1ccc(NC(=O)CSc2nnc(NS(C)(=O)=O)s2)cc1	0.252	0.63
Cc1oc(CC(C)C)cc1C(=O)Nc1cccc(C(=O)O)c1	0.255	0.643
O=[N+]([O-])c1ccc(OCCCOc2ccc([N+](=O)[O-])cc2)cc1	0.238	0.596
O=C1NC(=O)c2cc(-c3ccc([N+](=O)[O-])cc3)ccc21	0.241	0.631
N/C(=N/OC(=O)c1ccccc1)c1ccc(-c2csnn2)cc1	0.252	0.6
CCOc1ccc(NC(=O)CC2S/C(=N\N=C\c3ccc(C)s3)NC2=O)cc1 (stereo unspecified)	0.222	0.624
CC1(C)OC(=O)N(CCCCCCN2C(=O)OC(C)(C)C2(C)O)C1(C)O (stereo unspecified)	0.197	0.652
COCc1cc(C)nc2sc(C(=O)OC)c(N)c12	0.243	0.626
O=C(CNC(=O)C(c1ccccc1)c1ccccc1)N/N=C/c1ccc(-c2ccc(Cl)c(Cl)c2)o1	0.238	0.611
CC12CCC(C1)C(C)(C)C2NC(=O)c1cccs1 (stereo unspecified)	0.26	0.639
COc1ccccc1Oc1ccc(C(F)(F)F)cc1NC(=O)NC(=O)c1ccccc1F	0.265	0.619
CCCCOc1cc(C(=O)O)ccc1OC	0.261	0.64
CC(C)CC(=O)N(NC(=O)c1ccccc1)c1ccccc1	0.22	0.615
CCOC(=O)C(=CNNc1ccnc2cc(Cl)ccc12)C(=O)OCC	0.26	0.616
Cc1cc(C=Nc2ccc(Cl)c(O)c2)c(C)n1-c1ccc(Cl)cc1	0.248	0.605
Cc1cc(C(O)(C(F)(F)F)C(F)(F)F)cc(C)c1O	0.249	0.618
CCc1ccc(NC(=O)CSc2nnc3n(N)cnn23)cc1	0.238	0.609
COC(=O)CSc1nc(N)cc(=O)[nH]1	0.247	0.605
CC(C)(C)S(=O)(=O)/C(C#N)=C/N1CCCCC1	0.267	0.62
Cc1nnn(-c2nonc2N)c1C(=O)NNC(=O)c1ccc(Cl)c(Cl)c1	0.243	0.606
